Shown are actives, neighbours in structure and some others; about 8.9% of the full set was active somewhere.
KB-V1 MDR tox: kills drug-selected multidrug resistant KB-V1 cells | hit rate 3.4% among 400,000 | KB-V1 MDR cells viability, CellTiter-Glo, 72 h | AID 1347076 | Potency, µM (doses to about 46.1 µM), most hits filed as cytotoxic; note: nearly all actives have a fitted effect of over 60% in size
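Compound-treated KB-V1 multidrug-resistant cells, 72 h, 37 degrees C; viability by CellTiter-Glo. Fitted qHTS curves give the values.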
KB-3-1 cytotox: KB-3-1 parental cell cytotoxicity; KB-3-1 viability, CellTiter-Glo ATP luminescence, 72 h; Potency, µM (series often up to 46.1 µM), most hits filed as cytotoxic; hit rate 1.4% among 400,000; note: nearly all actives have a fitted effect of over 60% in size
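Luminescent ATP read-out (CellTiter-Glo) measures survival of drug-naive KB-3-1 cells after 72 h compound exposure at 37 °C. Titration series was screened from lowest to highest concentration, with DMSO vehicle plates as background controls.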
DRD3 antagonist: blocks the human D3 dopamine receptor. P35462. D3R cells, DiscoveRx beta-arrestin luminescence, antagonist mode; hits give low values. max response, negative = inhibition, %. hit rate 2.5% among 360,000. AID 652054; in the data active = max response below about -50%; inconclusive = no clear call, values can overlap the other calls
Target sequence (P35462 whole entry, looked up): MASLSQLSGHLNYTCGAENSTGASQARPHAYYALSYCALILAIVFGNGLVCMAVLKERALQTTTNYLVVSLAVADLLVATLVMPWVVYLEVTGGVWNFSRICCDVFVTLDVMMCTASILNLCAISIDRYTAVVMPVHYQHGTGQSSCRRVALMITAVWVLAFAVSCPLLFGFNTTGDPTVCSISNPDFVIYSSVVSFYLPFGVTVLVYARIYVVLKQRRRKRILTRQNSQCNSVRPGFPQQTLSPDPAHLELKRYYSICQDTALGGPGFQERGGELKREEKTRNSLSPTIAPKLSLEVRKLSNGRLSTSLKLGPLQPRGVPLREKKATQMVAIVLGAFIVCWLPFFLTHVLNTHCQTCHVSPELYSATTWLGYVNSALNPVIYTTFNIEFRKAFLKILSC
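Cells plated overnight at 1500 cells/well, then exposed to library compounds with dopamine controls for 90 minutes at 37 degrees C. DiscoveRx reagent added for 30–60 minutes at room temperature; luminescence read, quantitative HTS format.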
SW480 rerep: inducers of DNA re-replication in SW480 colon cancer cells | AID 624297 | hit rate 1.8% among 340,000 | SW480 DNA re-replication, Hoechst DNA content imaging, 48 h | Potency, µM (doses to about 46.1 µM), hits mostly activators; note: nearly all actives have a fitted effect of over 55% in size
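Cells (250 per well) received 23 nL compound or DMSO by pin tool and were kept 48 hr at 37 C, 5% CO2. Nuclei were then stained with Hoechst for 40 min and scanned for DNA content.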
MCF10A rereplic: DNA re-replication induction in MCF 10a cells. MCF 10A DNA re-replication, Hoechst nuclear intensity, 48 h. Potency, µM (titrated, usually from 46.1 µM), usual class: activators. hit rate 2.9% among 350,000. AID 624296; note: nearly all actives have a fitted effect of over 50% in size
DRD3 agonist: activates the human D3 dopamine receptor. D3R DiscoveRx beta-arrestin cells, luminescence, 90 min. max activation, %. hit rate 0.58% among 410,000; in the data active = max activation above about 30%
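Agonist mode: compounds and dopamine controls were applied to plated cells for 90 min at 37 degrees C after an overnight attachment at 1500 cells/well. Luminescent read-out followed 30 - 60 minutes at room temperature with DiscoveRx detection reagent.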
A number is an active result; i = inactive; ? = inconclusive; nt = no result given; ! = a repeat was not active; [ ] = remark or other dose. Unless noted, calls come from the whole dose curve; as a rule, active = well fitted curve in the direction sought with a large enough effect; inconclusive = small, poorly fitted or top-dose-only effect, or another doubt; inactive = no such curve, though single readings can be large; an effect the other way counts as inactive or inconclusive.

SMILES | KB-V1 MDR tox | KB-3-1 cytotox | DRD3 antagonist | SW480 rerep | MCF10A rereplic | DRD3 agonist
COc1ccc(OCc2ccc(-c3nc(C#N)c(N4CCN(C)CC4)o3)o2)cc1 | i | i | nt | nt | nt | i
O=C(Nc1nonc1NC(=O)c1cccs1)c1cccs1 | 10µM | ? | i | i | i[9.22 µM] | i
COc1ccc(C(c2nnnn2Cc2cccs2)N2CCN(c3ccccc3F)CC2)cc1OC (stereo not drawn) | ? | i | -81.5 | ? | i | i
O=C(NC(NC1CCS(=O)(=O)C1)C(Cl)(Cl)Cl)c1cccc(Cl)c1 (stereo not drawn) | 23µM | i | i | i | i | i
O=C(Nc1ccc2ccccc2c1)N1CCCN(CCOc2ccccc2)CC1 | 15µM | ? | -78 | i | i | i
Cc1ccc(CNC(=O)C(C)n2ccc3cc(S(=O)(=O)N4CCCC4)ccc32)cc1 (stereo not drawn) | i | i | nt | nt | nt | i
CCCCC[C@H](C)N1C[C@H](COCc2ccccc2)Oc2cc(N3CC[C@@H](N(C)C)C3)ccc2S1(=O)=O | ? | ? | i | nt | nt | i
O=C(NCCCCNC(=O)c1cccs1)c1cccs1 | i | i | i | i | i | i
COc1cc(/C=N/NC(=O)c2ccncc2)cc(OC)c1OC | i | i | i | i | ? | i
O=C(Nc1ccccc1C(=O)OCc1cc(=O)n2nc(C3CC3)sc2n1)c1cccc(F)c1 | ? | i | nt | nt | nt | i
Cc1ccc(C)c(C2=NNC(=NCc3ccccc3)SC2)c1 | i | i | ? | ? | 23.1µM | i
CCNC(=O)NC(=O)COC(=O)c1ccccc1SCC(=O)NC(=O)NCC | i | i | -75 | i | ? | i
O=c1ccn([C@@H]2O[C@H](CNCc3ccccc3)[C@@H](O)[C@H]2O)c(=O)[nH]1 | i | i | i | nt | nt | i
Cc1cc(C(=O)NCCc2ccccc2)ccc1[N+](=O)[O-] | i | i | -55 | i | i | i
CCc1cccc(NC(=O)Cn2c(=O)n(Cc3ccccc3)c(=O)c3c(C)c(C(=O)N(C)C)sc32)c1 | i | i | nt | nt | nt | i
CCCCNC(=O)c1ccc2c(c1)NC(=O)C(CS(=O)(=O)Cc1cccc(C)c1)N2 (stereo not drawn) | i | i | nt | nt | nt | i
CCn1c(=O)c(C(=O)NNS(=O)(=O)c2ccc(Cl)cc2)c(O)c2ccccc21 | 14.6µM | i | i | i | ? | i
O=c1[nH]c(/C=C/c2ccccc2F)nc2ccccc12 | 2.6µM | 4.6µM | i | 3.7µM | 8.2µM | i
COc1cc(C)c2c(c1OC)C(=O)CC2 | i | i | i | i | i | i
CSCCC1NC2(C(=O)Nc3c(C)cc(Cl)cc32)[C@@H]2C(=O)N(C3CCCC3)C(=O)[C@H]12 (stereo partly drawn) | 4.6µM | ? | i | ? | i | i
COC(=O)Nc1ccc2c(c1)ncn2C1CCCCC1 | i | i | i | i | i | i
COC(=O)[C@@]12C[C@@H](CC(=O)NCc3ccc(C)o3)C(=O)N(Cc3ccccc3)C1=CCC(C)(C)C2 | 18.4µM | i | i | nt | nt | i
N#Cc1ccc(NC(=O)c2ccc3c(c2)nnn3C2CCCC2)cc1 | i | i | nt | nt | nt | i
c1ccc2c(c1)OCCOCCOCCOCCOc1ccccc1OCCOCCOCCO2 | 3.66µM | 25.9µM | i | ? | i | i
Cc1cccc(-c2cc(C(=O)Nc3ccncc3)c3ccccc3n2)c1 | i | i | i | i | i | 35
SMILES | KB-V1 MDR tox | KB-3-1 cytotox | DRD3 antagonist | SW480 rerep | MCF10A rereplic | DRD3 agonist
Oc1c(Br)cc(Br)cc1C=NCc1ccccc1 | i | i | -57.4 | i | i | i
O=C(c1ccccc1)c1ccc(C(=O)N2CCOCC2)cc1 | i | i | i | i[9.22 µM] | i | i
O=C(O)c1ccc(NC2=C(Cl)C(=O)c3ccccc3C2=O)cc1 | i | ? | ? | ? | ? | i
Cc1ccc2nc(SCC(=O)OCc3ccccc3)nc(=O)n2c1 | i | i | -55 | i | i | i
CCOC(=O)c1noc2ncn(CC(=O)Nc3ccccc3OC)c(=O)c12 | i | i | nt | nt | nt | i
CCN(CC)c1ccc(C(NC(=O)C(C)C)c2ccc3cccnc3c2O)cc1 (stereo not drawn) | ? | i | i | nt | nt | i
O=C(c1ccco1)c1nc2c(n1O)CCCCC2 | i | i | i | i | i | i
CCCS(=O)(=O)c1c(S(=O)(=O)CCC)c2cc(-c3ccncc3)ccn2c1C(=O)OC | i | i | i | 18.4µM | 23.1µM | i
Oc1ccc2ccc(Cl)cc2c1 | i | i | i | i | i | i
CCOC(=O)c1c(C)c(C(=O)Nc2ccc3c(c2)OCCO3)c(C)n1C | 15µM | ? | i | i | ? | i
O=[N+]([O-])c1cc2cccnc2c2ncccc12 | i | 0.12µM | i | 15µM | i | i
CNc1nc(N)c([N+](=O)[O-])c(Nc2cccc(F)c2)n1 | i | i | i | 18µM | i | i
Cc1c(NC(=S)/C=C2\N(C)c3ccccc3C2(C)C)c(=O)n(-c2ccccc2)n1C | 23.1µM | i | i | i | i | i
CCS(=O)(=O)N1Cc2ccccc2CC1C(=O)Nc1nc2c(C)cccc2s1 (stereo not drawn) | 2.9µM | i | i | i | i | i
C=CCn1c(SCC(=O)c2[nH]c(C)c(C(=O)OCC)c2C)nc2scc(-c3ccccc3)c2c1=O | i | i | i | i | ? | i
CN1C(=O)C(O)(CC(=O)c2ccc(F)cc2)c2cc(Br)ccc21 (stereo not drawn) | i | 26µM | ? | ? | ? | i
COCCn1c(SCC(=O)NC2CCCC2)nnc1C(C)C | i | i | i | i | i | i
Cc1cc(N(C)NC(=S)Nc2ccccc2)nc(C)n1 | i | i | i | 1.8µM | i | i
Cc1nn(-c2ccccc2)c(Cl)c1/C=C1/C(=N)N2N=C(C(C)C)SC2=NC1=O | i | i | i | i | i | i
Cc1cc(OCC(O)CNC(C)c2ccccc2)ccc1C(C)C (stereo not drawn) | 16µM | ? | i | ? | ? | i
COc1ccc(C(=O)Oc2ccc3oc(=O)sc3c2)cc1 | i | i | -51.9 | i | i | i
Cc1cc(C)n2nc(CNS(=O)(=O)c3ccccc3)nc2n1 | i | i | nt | nt | nt | i
CC1CCc2nc3sc4c(c3c(N)c2C1)CCCC4 (stereo not drawn) | ? | ? | i | i | ? | i
O=C(NCCSCc1ccccc1Cl)C1CCN(S(=O)(=O)Cc2ccccc2)CC1 | i | i | nt | nt | nt | i
Cc1nnc(SCC(=O)NC2CCCCC2)n1N | nt | nt | i | i | i | i
SMILES | KB-V1 MDR tox | KB-3-1 cytotox | DRD3 antagonist | SW480 rerep | MCF10A rereplic | DRD3 agonist
CCCCNc1c(-c2ccc(SC3CCCCC3)cc2)nc2ccccn12 | 21µM! | ? | i | i | ? | 72!
O=C(COc1nsnc1N1CCOCC1)N/N=C/c1ccccc1O | ? | i | i | 18µM | ? | i
O=C(OCn1ncc(Cl)c(Cl)c1=O)c1ccc(C(F)(F)F)cc1 | 6.51µM | 7.31µM | -85.3 | 6.51µM | 6.51µM | i
CCCc1nc2oc3c(NCCN4CCOCC4)ncnc3c2c2c1CCCC2 | 1.8µM | i | i | i | i | i
CN(C)c1ccc(CNC(=O)c2sc3ncccc3c2-n2cccc2)cc1 | i | i | nt | nt | nt | i
CCc1cccc(C)c1NC(=O)C1CCN(S(=O)(=O)Cc2ccccc2)CC1 | i | i | nt | nt | nt | i
COc1ccc(CCC(=O)Nc2cc([N+](=O)[O-])ccc2OC)cc1 | 20.6µM | i | i | i | i | i

From PubChem BioAssay
